Bioassay records deposited in PubChem by National Center for Advancing Translational Sciences (NCATS).
This is a sample that favours compounds with a hit; in the whole collection about 19% have one here.
DT40 TDP1 CPT: growth inhibition of DT40 Tdp1-/-;hTDP1 cells with camptothecin (screen for TDP1 inhibitors); Potency, µM (doses to about 46.2 µM), hits mostly inhibitors; AID 686979; 12% of 420,000 active; chicken DT40 Tdp1-/-;hTDP1 cells + 20 nM CPT, ATP luminescence, 48 h; note: nearly all actives have a fitted effect of over 55% in size
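Cell growth measured by CellTiter-Glo luminescence after a minimum 48 h, 37 C compound exposure with 20 nM CPT in Tdp1-knockout DT40 cells stably expressing hTDP1, seeded 400/well; qHTS titration format.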
TDP1 cell noCPT: qHTS for Inhibitors of human tyrosyl-DNA phosphodiesterase 1 (TDP1): qHTS in cells in absence of CPT | DT40 Tdp1-/- hTDP1 cells, no CPT, ATP luminescence, 48 h | Potency, µM (series often up to 46.2 µM), actives largely listed as inhibitors | 15% of 420,000 active | AID 686978, 2013; note: nearly all actives have a fitted effect of over 55% in size
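Chicken DT40 Tdp1-/- cells complemented with human TDP1, screened without camptothecin (DMSO vehicle only), 400 cells/well. Compounds pin-transferred, cells incubated at 37 °C for at least 48 hr. Growth read as ATP-dependent luminescence (CellTiter-Glo, 30 min at RT).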
HT1080 IDH1KD tx: toxicity to HT-1080 IDH1 knockdown cells (counter line). Potency, µM (titrated, usually from 46.1 µM), actives largely listed as cytotoxic. HT-1080 IDH1 knockdown viability, ATP luminescence, 48 h. 2% of 360,000 active
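HT-1080-IDH1KD cells (IDH1 knocked down), 750/well in RPMI with 5% FBS, treated with compound 48 h at 37 degrees C. Viability by CellTiter-Glo luminescence, normalised to DMSO and no-cell wells; concentration-response curves classed.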
HT1080-NT tox: kills 2HG-producing HT-1080-NT fibrosarcoma cells; HT-1080-NT fibrosarcoma viability, CellTiter-Glo ATP luminescence, 48 h; Potency, µM (highest dose often 46.1 µM), actives largely listed as cytotoxic; 1.6% of 360,000 active; AID 686970;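 note: NT is the 2HG producing partner of a matched IDH1 knockdown line; nearly all actives have a fitted effect of over 55% in size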
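HT-1080-NT; 750 cells/well; 5% FBS RPMI; 48 h compound, 37 degrees C; CellTiter-Glo luminescence; curve fitting and curve-class assignment.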
IL-1B inflam inh: blocks inflammasome-driven IL-1 beta release; 4.7% of 360,000 active; activity change, % at 57.5 µM; THP-1 LPS/ATP IL-1B secretion, AlphaLISA, 16 h; hits give low values; in the data active = activity change below about -50%; inconclusive = mostly about -30% to -49%
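Secreted IL-1B measured by AlphaLISA bead assay after 16 h compound exposure of THP-1 cells; compounds (final up to 57.5 uM) added 1 h before LPS (250 ng/mL) and ATP (1.25 mM) stimulation; lower signal means less secretion.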
A number is an active result; – = inactive; ? = inconclusive; · = no result given; [ ] = another dose, or the depositor's remark. Unless noted, calls come from the whole dose curve; as a rule, active = well fitted curve in the direction sought with a large enough effect; inconclusive = small, poorly fitted or top-dose-only effect, or another doubt; inactive = no such curve, though single readings can be large; an effect the other way counts as inactive or inconclusive.

SMILES | DT40 TDP1 CPT | TDP1 cell noCPT | HT1080 IDH1KD tx | HT1080-NT tox | IL-1B inflam inh
N#CC1(NC(=O)Cn2ncc(Cl)c(Cl)c2=O)CCCCC1 | 13µM | 7.3µM | 9.2µM | 5.8µM | -103
COc1ccc(F)cc1C(=O)C1CCCN(Cc2c[nH]c3ccccc23)C1 (stereo unspecified) | 4.1µM | 4.6µM | – | – | ?
CC(Cc1ccccc1)NC(=O)c1ccc([N+](=O)[O-])cc1 (stereo unspecified) | ? | – | – | – | –
CSCC(C)N1CCC(N2CCC(C(=O)NCc3ccccn3)CC2)CC1 (stereo unspecified) | – | – | – | – | –
Cc1ccc(NC(=O)Nc2nnc(SCC(=O)N3CCC(C)CC3)s2)cc1 | ? | 23.1µM | · | · | ·
COc1ccc(NS(=O)(=O)c2ccc(OCC(=O)N3CCOCC3)cc2)cc1 | – | ? | – | – | –
COc1ccc(/C=C2\CCCCC2=O)cc1 | – | – | – | – | –
Cc1ccc(CNCC(O)(c2ccccc2)c2ccccc2)cc1 | ? | 21µM | – | – | –
CCSc1nc2n(n1)C(c1ccc(CC)cc1)C(C(=O)Nc1ccccc1OC)=C(C)N2 (stereo unspecified) | 16µM | 23µM | · | · | ·
COc1cc(/C=N/n2c(C)nc3ccccc3c2=O)cc(OC)c1O | – | – | – | – | –
CCS(=O)(=O)c1ccc(-c2csc(-c3ccccc3)n2)c(Cl)c1Cl | 16.4µM | 20.6µM | – | – | –
Cc1nn(Cc2c(F)c(F)c(F)c(F)c2F)c(C)c1NC(=O)c1ccc(COc2ccc(Cl)cc2Cl)o1 | 20.6µM | 14.6µM | ? | ? | -63.2
CCN1CCN(c2cc(-c3ccc(F)cc3)c3c(n2)CCCCCC3)CC1 | – | – | · | · | ·
CC[C@@]1(C(=O)OC)N[C@H](CN(C)C(=O)Nc2ccc(OC)cc2)[C@@H]2C(=O)N(C)C(=O)[C@@H]21 | – | – | – | – | –
COc1ccc(N2CCN(C(=O)C(C)n3nc(C)c4sc5ccccc5c4c3=O)CC2)cc1 (stereo unspecified) | ? | 16µM | · | · | ·
CC1CCCCN1C(=O)C(=O)c1cn(CC(=O)N2CCCCCC2)c2ccccc12 (stereo unspecified) | ? | ? | – | – | –
Cc1noc(C)c1COc1ccccc1C(=O)NCCc1ccc(Cl)cc1 | ? | ? | – | – | -68.9
COc1ccc([C@H]2C(C(=O)O)=C[C@@H](C(C)(C)C)N2S(=O)(=O)c2ccc(C)cc2)cc1OC | – | – | – | – | –
CCOC(=O)c1ccc(NC(=O)CCc2nc(-c3ccccc3Cl)no2)cc1 | 16.4µM | 14.6µM | ? | ? | –
O=C(Cn1[nH]c(=O)c2ccccc2c1=O)N1CC=C(c2ccccc2)CC1 | 11µM | 16µM | – | – | –
CCn1c(=O)n(CC)c2cc(N3CCCC3)c(NC(=O)c3ccccc3)cc21 | 21µM | 9.2µM | – | – | ?
OC(CN1CCN(Cc2ccc3c(c2)OCO3)CC1)c1c[nH]c2ccccc12 (stereo unspecified) | 11.6µM | ? | – | – | ?
COc1cc(C(=O)Nc2nc(C)c(Cc3ccc4c(c3)OCO4)s2)cc(OC)c1OC | 1.3µM | 2.06µM | 4.61µM | 4.11µM | –
CCOc1ccc(C(=O)Nc2ccc3oc(-c4ccncc4)nc3c2)cc1 | – | – | · | · | ·
CC1CCC(NC(=O)c2cccc(S(=O)(=O)N3CCN(c4ccc(F)cc4)CC3)c2)CC1 (stereo unspecified) | ? | 9.2µM | – | – | –
SMILES | DT40 TDP1 CPT | TDP1 cell noCPT | HT1080 IDH1KD tx | HT1080-NT tox | IL-1B inflam inh
COc1cc(=O)n2c(c1C(=O)N(C)Cc1nonc1C)CCN(Cc1cc(F)ccc1F)CC2 | –[9.04 µM] | – | · | · | ·
CCN(C(=O)CCc1nc(-c2ccc(C)cc2)no1)c1cc(C)ccc1C | 18µM | 23µM | · | · | ·
COc1ccc(C2c3ccc4ccccc4c3Oc3ncn(CCO)c(=N)c32)cc1OC (stereo unspecified) | 23.1µM | 20.6µM | – | – | ?
CCN(c1ccccc1)c1nnc(NC(=O)Nc2ccc(Br)cc2)s1 | 2.91µM | 3.66µM | · | · | ·
CCOc1ccc(NC(=O)CN(C)C(=O)c2ccccc2OCc2c(C)noc2C)cc1OCC | ? | 0.651µM | – | – | –
Cc1cc(C)c(NC(=O)CS(=O)CC(=O)Nc2ccc(-n3cnnn3)c(C)c2)c(C)c1 (stereo unspecified) | ? | ? | – | – | –
CCc1nnc(NC(=O)CCC(=O)NCCc2ccccc2)s1 | – | – | – | – | –
COc1ccccc1C(=O)Nc1ccc(S(=O)(=O)N2CCCCC2)cc1 | – | ? | – | – | –
COC(=O)c1cc(O)cc(OC)c1C(=O)c1c(O)cc(C)cc1O | ? | ? | – | – | –
O=S(=O)(c1ccc2c(c1)CCCC2)N1CCNCC1 | – | – | – | – | –
Cc1nn(CCCC(=O)NC(C)c2ccccc2)c(=O)c2nn(-c3ccccc3)c(C)c12 (stereo unspecified) | – | – | – | – | –
CCOc1ccc(C(=O)Nc2ccc3nc(SCC(=O)N(C)c4ccccc4)sc3c2)cc1 | 2.1µM | 3.7µM | · | · | ·
CNC(=O)C(=O)NCC(c1cccs1)S(=O)(=O)c1ccc(F)cc1 (stereo unspecified) | – | – | – | – | –
Cc1ccccc1Sc1ncnc2onc(C)c12 | 23.1µM | 23.1µM | –[9.24 µM] | – | -52.3
CC(C)OC(=O)CSc1nc2ncc(Cl)cc2[nH]1 | – | – | – | – | ?
CCOc1cccc(C(=O)Nc2ccc3oc(-c4cccnc4)nc3c2)c1 | ? | ? | – | – | ?
Cc1nc(-c2ccc(C#N)cc2)cs1 | – | – | – | – | –
Cn1c(=O)c2cc(NC(=O)CC(C)(C)C)ccc2n1-c1ccccc1F | ? | 23µM | – | ? | –
O=S(=O)(c1ccc(Br)s1)N1CCC(Cc2ccccc2)CC1 | 14µM | ? | – | – | –
COc1ccc(S(=O)(=O)N2CCN(c3ccccc3)CC2)cc1OC | – | ? | – | – | ·
Cc1ccsc1C(=O)N1CCCC1(C)C(=O)NCC(C)C (stereo unspecified) | – | – | – | – | –
COc1ccc(C(=O)NCC(=O)OCc2ccc([N+](=O)[O-])cc2)cc1 | – | – | – | – | –
O=C(CCCN1C(=O)/C(=C/c2ccccc2Cl)SC1=S)NNC(=O)c1cccnc1 | ? | ? | – | – | –
O=C(COCc1cc(-c2cccs2)on1)N1CCN(c2ccc(F)cc2)CC1 | 18.4µM | 14.6µM | · | · | ·
